This is a sample that favours compounds with a hit; in the whole collection about 3.4% have one here.
esBAF inh: SWI/SNF esBAF complex inhibition. 350,000 compounds, 2% hits. AID 602393. mouse ES cells, Bmi1-luciferase knock-in reporter, 24 h; 100% = twice the neutral-well signal. reporter increase, % at 12.5 µM; in the data active means activation above about 40%; inconclusive means no clear call, values can overlap the other calls;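 further: 0% = median of the plate's neutral control wells and 100% = double that signal; a rise in the Bmi1 reporter signal indicates esBAF inhibition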
Vif inh: inhibitors of HIV Vif; AID 602346; 340,000 compounds, 0.35% hits; HEK293T cells, Vif self-association by quenched fluorescence, imaging, 24 h; inhibition, % at 7.49 µM; in the data active means inhibition above about 50%, passing the limit was not always enough; inconclusive means no clear call, values can overlap the other calls; inactive means below about 31%
HSF1 inhib: HSF1 inhibition. AID 2098. 300,000 compounds, 0.77% hits. NIH3T3-HGL HSE-luciferase, MG132-induced, luminescence 8 h; active compounds read low. activity change, negative = inhibition, % at 7.5 µM (by protocol);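 active means more than half of replicate wells show activity change below -50%, luminescence cut by over half; inconclusive means some wells, but at most half, below -50%; inactive means no replicate well below -50%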;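 further: luciferase reports HSF-1 transcriptional activity via heat shock element; 0% = median of DMSO wells and -100% = zero luminescence signal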
HSF-1 act: increases HSF-1 driven luciferase reporter signal. NIH3T3-HGL HSF-1 luciferase reporter, MG132, 8 h; 100% = twice DMSO control signal. 300,000 compounds, 1.7% hits. AID 504408. activation, % at 9 µM;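 active means mean replicate activation of at least 50% with a set share of replicates each reaching 50%; inconclusive means only one of those two conditions met; inactive means mean below 50% and too few replicates reaching it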;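 further: 0% = median of the neutral control wells and 100% = twice that signal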
An asterisk follows results filed as active; ? = inconclusive; nt = no result shown.

SMILES	esBAF inh	Vif inh	HSF1 inhib	HSF-1 act
COc1ccc(NC(=O)Nc2ccc3c(c2)[C@H]2C[C@H](CC(=O)NCc4ccc5c(c4)OCO5)O[C@H](CO)[C@H]2O3)cc1	-3	nt	nt	nt
O=C(Nc1ccc2c(c1)CCC2)Nc1ccc(F)cc1F	71*	-7	19	37
COc1ccc(C(C(=O)NC2CCCCC2)N(C(=O)CCl)c2ccc(Cl)cc2)cc1 (configuration not stated)	nt	10	-86*	-83
CSS(=O)(=O)c1cccc2cccnc12	nt	2	54	78*
C[C@H](CO)N1C[C@H](C)[C@@H](CN(C)S(=O)(=O)c2cn(C)cn2)Oc2ccc(NS(=O)(=O)c3ccc(Cl)cc3)cc2C1=O	2	nt	nt	nt
Cc1ccc(O)c(/C=N/NC(=O)CN2CCCC2)c1	-7	-3	-85*	-87
CCOc1ccc(NC(=O)C(C)NS(=O)(=O)c2ccc(NC(C)=O)cc2)cc1 (configuration not stated)	nt	-2	-67*	-74
Cc1c(OC(C)C(=O)N[C@H](C(=O)O)c2ccccc2)ccc2c3c(c(=O)oc12)CCCC3 (some centres not stated)	1	20	-3	5
CCCC(=O)Nc1ccc2c(c1)C(=O)N(C)C[C@@H](OC)[C@H](C)CN(C(=O)c1ccccn1)[C@@H](C)CO2	-2	nt	nt	nt
C[C@H]1CN([C@@H](C)CO)C(=O)c2cc(NS(=O)(=O)c3ccc(F)cc3)ccc2O[C@@H]1CN(C)CC1CCCCC1	-1	nt	nt	nt
COc1ccc(CN(C(C)=O)c2ccccc2C(=O)O)cc1	-1	-1	-6	-4
Nc1nnc(SCC(=O)c2cccc([N+](=O)[O-])c2)s1	nt	-1	5	10
COc1ccc(C2=NN(C(=O)c3ccncc3)C(c3ccccc3O)C2)cc1 (configuration not stated)	20	-4	4	12
C[C@@H]1CCCCO[C@@H](CN(C)CC2CCCCC2)[C@@H](C)CN([C@H](C)CO)C(=O)c2cc(NS(=O)(=O)c3cn(C)cn3)ccc2O1	2	nt	nt	nt
Cc1occc1C(=O)Nc1ccccc1NC(=O)c1ccoc1C	-4	-8	-14	-12
CCCC(=O)Nc1nc2ccc(OC)cc2s1	58*	-10	19	43
COc1ccc(/C=C/C(=O)Nc2ccc3c(c2)CCC3)cc1OC	47*	-6	34	37
CCC(C)(C)NC(=O)C(c1cccc(OC)c1OC)N(Cc1ccccc1)C(=O)CCC(=O)Nc1cc(C)on1 (configuration not stated)	2	0	1	3
Nc1cnc(Nc2ccc(Br)cc2)nc1N	53*	-8	1	16
CCc1ccc(NC(=O)CSC2=C(C#N)C(c3ccc4c(c3)OCO4)CC(=O)N2)cc1 (configuration not stated)	3	-3	29	64*
COc1ccccc1NC(=O)CN1CCN(CC(=O)Nc2ccc(Cl)c(C(F)(F)F)c2)CC1	-8	nt	nt	nt
CC[C@H](CO)Nc1nc(Nc2cccc(Cl)c2)c2ncn(C(C)C)c2n1	14	10	8	35
O=C(Nc1cccc2ccccc12)c1ccccc1	51*	-2	15	37
COc1ccc(C(=O)/C=C/c2ccccc2)c(O)c1	27	-2	18	33
COc1ccc(C(=O)/C=C/c2ccccc2OC)c(OC(=O)c2ccc([N+](=O)[O-])cc2)c1	nt	26	33	?
SMILES	esBAF inh	Vif inh	HSF1 inhib	HSF-1 act
CC(C)c1ccc(NC(=O)Nc2cc3sccc3n2C)cc1	0	nt	-77*	-82
N/C(=N\OC(=O)c1cccc(F)c1)c1cccc([N+](=O)[O-])c1	61*	-1	40	47
CCC(Sc1nc2ccccc2s1)C(=O)Nc1nnc(C)s1 (configuration not stated)	1	-2	3	28
CC(O)(c1cccnc1)c1nc(-c2ccc3ccccc3c2)cs1 (configuration not stated)	57*	-17	nt	nt
CCCN1C[C@H](C)[C@H](OC)CN(C)C(=O)c2cc(NS(=O)(=O)c3cn(C)cn3)ccc2OC[C@@H]1C	-5	nt	nt	nt
Cc1ccccc1OCC(=O)NCCNC(=O)c1cccnc1	9	44	-24	-37
C[C@@H]1CN([C@H](C)CO)C(=O)Cc2cc(N(C)C)ccc2O[C@H]1CN(C)C(=O)Nc1ccc2c(c1)OCO2	6	nt	nt	nt
CN1[C@@H]2Cn3c(ccc(-c4ccncc4)c3=O)[C@H]1[C@@H](C(=O)NCC1CCCCC1)[C@@H]2CO	-4	nt	nt	nt
Cc1ccc(NCc2ccccc2O)cc1	49*	3	-1	-12
Nc1ccccc1C(=O)NNC1=C(C(=O)C(F)(F)F)CCC1	nt	8	-52*	-61
O=C(O)COc1ccccc1/C=N/NC(=O)c1ccc2c(c1)OCCO2	13	3	-60*	-67
O=C(COC(=O)c1cccs1)c1ccc2ccccc2c1	42*	-1	-1	20
O=C(Cc1ccc(F)cc1)Nc1nccs1	3	-4	4	-1
CCC1SC(CC)C(=O)N(CC(=O)Nc2ccc3c(c2)OCO3)C1=O (configuration not stated)	-9	-11	11	53*
C=CCN=c1scc(-c2ccccc2)n1/N=C/c1ccccn1	1	-5	38	52*
Cc1ccc2[nH]c(=O)c(CN(Cc3ccco3)S(=O)(=O)c3c(C)ccc4nsnc34)cc2c1	3	1	1	-1
Cn1c(CCCOc2ccc(Cl)cc2Cl)nnc1SCC(=O)Nc1ccc(F)c(Cl)c1	nt	-1	1	2
COc1cccc(NC(=O)Nc2ccc(Br)cn2)c1	47*	3	-24	-39
O=C(c1ccncc1)N1CC[C@@H]2[C@@H](CO)Nc3ccc(-c4ccc(F)cc4)cc3[C@@H]21	-2	nt	nt	nt
Cc1noc(C)c1NC(=O)N(C)C[C@@H]1Oc2ccc(NC(=O)CCC(F)(F)F)cc2C(=O)N([C@H](C)CO)C[C@H]1C	1	nt	nt	nt
C[C@H]1CN([C@@H](C)CO)C(=O)c2cccc(NC(=O)Nc3ccc4c(c3)OCO4)c2O[C@H]1CN(C)S(=O)(=O)c1ccc(Cl)cc1	18	nt	nt	nt
O=C(C[C@@H]1C[C@H]2c3cc(NC(=O)C4CCOCC4)ccc3O[C@H]2[C@H](CO)O1)NCc1ccncc1	0	nt	nt	nt
Fc1ccc(-c2ccc(Nc3cccc(F)c3)nn2)cc1	52*	-8	-7	-19
O=C(OCn1ncc(Cl)c(Cl)c1=O)c1cccc(C(F)(F)F)c1	-3	-3	21	31
CC(C)CC(=O)Nc1ccc2oc(-c3cccnc3)nc2c1	50*	-3	8	22
SMILES	esBAF inh	Vif inh	HSF1 inhib	HSF-1 act
CCCn1c(SCC(=O)Nc2nc3c(s2)CCCC3)nc2c1c(=O)n(C)c(=O)n2C	nt	-1	-4	7
C=CCNc1sc(C(=O)c2ccccc2)c(N)c1C#N	nt	0	-7	-13
Fc1ccc(COc2ccccc2C(=S)N2CCCC2)cc1	nt	nt	1	33
CCC(=O)Nc1ccc2oc(-c3ccccc3Br)nc2c1	59*	0	19	44
C#CCn1c(=NC(=O)c2cccs2)sc2cccc(OC)c21	54*	-6	16	4
Cc1cc(C(=O)OCc2nc3ccccc3s2)c(C)o1	72*	?	19	38
